In PubChem BioAssay (NCATS):
Inconclusive results are not listed. The source made the active and inactive calls. Calls come from the whole dose curve; as a rule, active = well fitted curve in the direction sought with a large enough effect; inconclusive = small, poorly fitted or top-dose-only effect, or another doubt; inactive = no such curve, though single readings can be large; an effect the other way counts as inactive or inconclusive.

Tests used:
[1] = tested on: Nanoluciferase (engineered Oplophorus gracilirostris luciferase); assay: Primary Nanoluciferase (NLuc) qHTS assay for identification of artifact compounds. (AID 1845222);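 note: NLuc secreted into diluted conditioned medium of S16 cells; 0% = DMSO and -100% = no enzyme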
In short: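 NLuc from S16 cell medium (1:55) plus test compounds, 15 min, room temperature. Luminescence after Nano-Glo (1:100) addition, 5 min.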

[2] = Primary redox qHTS assay for identification of artifact compounds. (AID 1845223)
In short: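 Redox-cycling detection via DTT (250 uM final) oxidation coupled to Amplex Red (25 uM)/HRP (250 mU/mL) in HBSS. 15 min preincubation plus 30 min after DTT, room temperature. Ex/Em 525/598 nm; 4-parameter Hill fit against DMSO and 10 uM DA3003.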

[3] = Quantitative High-Throughput drug screen in 47 multiple myeloma cell lines against the NCATS MIPE library collection: FR4_PLB cell viability assay (AID 1918924; note: nearly all actives have a fitted effect of over 35% in size; note: potency is the fitted concentration of half-maximal effect)
In short: (§1)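 Approved and investigational drugs from MIPE 4.0 were added by pin tool to 500 cells per well. After 48 hours at 37C, ATP-based CellTiter-Glo luminescence indicated remaining viability.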

[4] = Quantitative High-Throughput drug screen in 47 multiple myeloma cell lines against the NCATS MIPE library collection: Delta47_JCRB cell viability assay (AID 1918925; note: nearly all actives have a fitted effect of over 45% in size; note: potency is the fitted concentration of half-maximal effect)
In short: (§2)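 Steps: seed 500 cells per well; pin-transfer MIPE 4.0 library; incubate 48 h at 37C, 5% CO2, humidified; add CellTiter-Glo, 5 min room temperature; read luminescence.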

[5] = Quantitative High-Throughput drug screen in 47 multiple myeloma cell lines against the NCATS MIPE library collection: EJM_DSMZ cell viability assay (AID 1918926; note: nearly all actives have a fitted effect of over 30% in size; note: potency is the fitted concentration of half-maximal effect)
In short: as §2

[6] = Quantitative High-Throughput drug screen in 47 multiple myeloma cell lines against the NCATS MIPE library collection: AMO1_DSMZ cell viability assay (AID 1918927; note: nearly all actives have a fitted effect of over 30% in size; note: potency is the fitted concentration of half-maximal effect)
In short: as §2

[7] = Quantitative High-Throughput drug screen in 47 multiple myeloma cell lines against the NCATS MIPE library collection: ARD_JJKsccE7 cell viability assay (AID 1918929; note: potency is the fitted concentration of half-maximal effect)
In short: as §2

[8] = Quantitative High-Throughput drug screen in 47 multiple myeloma cell lines against the NCATS MIPE library collection: Karpas620_DSMZ cell viability assay (AID 1918959); note: nearly all actives have a fitted effect of over 30% in size; note: potency is the fitted concentration of half-maximal effect
In short: as §1

[9] = Quantitative High-Throughput drug screen in 47 multiple myeloma cell lines against the NCATS MIPE library collection: KMM1_JCRB cell viability assay (AID 1918960); note: nearly all actives have a fitted effect of over 30% in size; note: potency is the fitted concentration of half-maximal effect;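 for viability (% of DMSO): 100% = DMSO-treated cells and 0% = medium-only wells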
In short: (§3)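 Each line was plated at 500 cells/well and treated 48 h with library drugs. Viability came from CellTiter-Glo luminescence relative to DMSO and cell-free medium controls.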

[10] = Quantitative High-Throughput drug screen in 47 multiple myeloma cell lines against the NCATS MIPE library collection: Karpas417_ECACC cell viability assay (AID 1918961); settings: Karpas417 myeloma viability, CellTiter-Glo ATP luminescence, 48 h; viability (% of DMSO): at 45.8 µM (top of the series); note: potency is the fitted concentration of half-maximal effect
In short: (§4)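 Inhibition of cell viability is measured here. Each line was plated at 500 cells per well, treated with MIPE 4.0 drugs, kept 48 hours at 37C, then assayed for ATP content by CellTiter-Glo luminescence.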

[11] = Quantitative High-Throughput drug screen in 47 multiple myeloma cell lines against the NCATS MIPE library collection: KHM11_PLB cell viability assay (AID 1918962); note: nearly all actives have a fitted effect of over 35% in size; note: potency is the fitted concentration of half-maximal effect
In short: as §1

[12] = Quantitative High-Throughput drug screen in 47 multiple myeloma cell lines against the NCATS MIPE library collection: JIM3_ECACC cell viability assay (AID 1918963; note: nearly all actives have a fitted effect of over 35% in size; note: potency is the fitted concentration of half-maximal effect)
In short: as §1

[13] = Quantitative High-Throughput drug screen in 47 multiple myeloma cell lines against the NCATS MIPE library collection: JJN3_DSMZ cell viability assay (AID 1918966; note: nearly all actives have a fitted effect of over 50% in size; note: potency is the fitted concentration of half-maximal effect)
In short: as §2

[14] = Quantitative High-Throughput drug screen in 47 multiple myeloma cell lines against the NCATS MIPE library collection: KMS12BM_JCRB cell viability assay (AID 1918971); note: potency is the fitted concentration of half-maximal effect; nearly all actives have a fitted effect of over 35% in size
In short: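 Myeloma cell lines, 500 cells per well, exposed to MIPE 4.0 library compounds for 48 h at 37C, 5% CO2. Viability from ATP by CellTiter-Glo luminescence; normalised to DMSO (100%) and media-only (0%) wells.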

[15] = Quantitative High-Throughput drug screen in 47 multiple myeloma cell lines against the NCATS MIPE library collection: ARP1_JJKsccF8 cell viability assay (AID 1918928; note: nearly all actives have a fitted effect of over 40% in size; note: potency is the fitted concentration of half-maximal effect)
In short: as §3

[16] = Quantitative High-Throughput drug screen in 47 multiple myeloma cell lines against the NCATS MIPE library collection: Karpas25_ECACC cell viability assay (AID 1918968; note: nearly all actives have a fitted effect of over 35% in size; note: potency is the fitted concentration of half-maximal effect)
In short: as §2

[17] = Quantitative High-Throughput drug screen in 47 multiple myeloma cell lines against the NCATS MIPE library collection: KMS27_JCRB cell viability assay (AID 1918970); settings: KMS27 myeloma cells, CellTiter-Glo ATP viability, 48 h; viability (% of DMSO): at 45.8 µM (top of the series); note: nearly all actives have a fitted effect of over 30% in size; note: potency is the fitted concentration of half-maximal effect
In short: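 ATP-based viability (CellTiter-Glo luminescence) is measured in cells treated 48 h with approved and investigational drugs at 37 °C. Controls are DMSO-only wells for full viability and media-only wells for none.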

[18] = Quantitative High-Throughput drug screen in 47 multiple myeloma cell lines against the NCATS MIPE library collection: INA6_PLB cell viability assay (AID 1918965; note: nearly all actives have a fitted effect of over 55% in size; note: potency is the fitted concentration of half-maximal effect)
In short: as §4

[19] = Quantitative High-Throughput drug screen in 47 multiple myeloma cell lines against the NCATS MIPE library collection: H1112_PLB cell viability assay (AID 1918967; note: nearly all actives have a fitted effect of over 30% in size; note: potency is the fitted concentration of half-maximal effect)
In short: as §2

[20] = Quantitative High-Throughput drug screen in 47 multiple myeloma cell lines against the NCATS MIPE library collection: JIM1_ECACC cell viability assay (AID 1918964; note: potency is the fitted concentration of half-maximal effect)
In short: as §2

O[C@@H](COc1cccc2ncccc12)CN1CCN(C2c3ccccc3[C@@H]3[C@H](c4ccccc42)C3(F)F)CC1 (stereo partly specified)
active: Potency [3] 23.5 µM | Potency [4] 16.6 µM | Potency [5] 23.5 µM | Potency [11] 16.6 µM | Potency [12] 13.2 µM | Potency [13] 14.8 µM | Potency [14] 23.5 µM
inactive: Potency [1] | outcome [2] | Potency [6] | Potency [7] | Potency [8] | Potency [9] | Potency [10]

Cc1csc(-c2nnc(Nc3ccc(Oc4ncccc4-c4ccnc(N)n4)cc3)c3ccccc23)c1
inactive: Potency [1] | outcome [2]
active: Potency [3] 16.6 µM | Potency [4] 23.5 µM | Potency [6] 2.96 µM | Potency [15] 5.26 µM | Potency [7] 23.5 µM | Potency [9] 14.8 µM

C[C@H](c1ccc(F)cc1CCCC(=O)O)N(c1cc(F)ccc1F)S(=O)(=O)c1ccc(Cl)cc1
active: Potency [4] 20.9 µM | Potency [15] 0.935 µM | Potency [12] 26.4 µM | Potency [16] 20.9 µM | Potency [14] 1.48 µM
inactive: Potency [1] | outcome [2] | Potency [6] | Potency [17]

CC(=O)Nc1cccc(-n2c(=O)n(C3CC3)c(=O)c3c(Nc4ccc(I)cc4F)n(C)c(=O)c(C)c32)c1
inactive: Potency [1] | outcome [2] | Potency [15]
active: Potency [3] 0.743 µM | Potency [6] 1.18 µM | Potency [9] 0.0935 µM | Potency [10] 0.0662 µM | Potency [11] 0.0059 µM | Potency [12] 0.187 µM | Potency [18] 0.0418 µM | Potency [19] 0.0469 µM | Potency [16] 1.66 µM

Cc1c(C(=O)Nc2ccc(N3C[C@@H](C)O[C@@H](C)C3)nc2)cccc1-c1ccc(OC(F)(F)F)cc1
active: Potency [4] 4.69 µM | Potency [6] 2.96 µM | Potency [7] 0.935 µM | Potency [8] 8.33 µM | Potency [9] 1.18 µM | Potency [10] 1.66 µM | Potency [11] 6.62 µM | Potency [13] 14.8 µM | Potency [16] 4.18 µM | Potency [14] 18.7 µM
inactive: Potency [1] | outcome [2] | Potency [12]

c1cc(OCCN2CCCCC2)cc(-c2n[nH]c3ccc(-c4ncn[nH]4)cc23)c1
active: Potency [4] 13.2 µM | Potency [5] 33.2 µM | Potency [7] 2.35 µM | Potency [11] 14.8 µM | Potency [12] 18.7 µM | Potency [18] 6.62 µM | Potency [13] 11.8 µM | Potency [16] 14.8 µM | Potency [17] 18.7 µM
inactive: Potency [1] | outcome [2] | Potency [8]

N#CC1(c2cccc(C(=O)Nc3cc(Oc4ccc5nc(NC(=O)C6CC6)sc5n4)ccc3F)c2Cl)CC1
inactive: Potency [1] | outcome [2] | Potency [4]
active: Potency [3] 10.5 µM | Potency [5] 20.9 µM | Potency [15] 9.35 µM | Potency [7] 0.59 µM | Potency [10] 0.187 µM | Potency [18] 5.9 µM | Potency [19] 13.2 µM | Potency [14] 13.2 µM

CN[C@@H](C)[C@H]1[C@H](O)C[C@@]2(C)[C@@H]3CC[C@H]4C(C)(C)[C@@H](NC)CC[C@@]45C[C@@]35CC[C@]12C
active: Potency [15] 23.5 µM
inactive: activity, negative = inhibition [1] 3.6% [at 11.6 µM] | redox activity (% of DA3003) [2] -0.744% [at 11.5 µM] | Potency [4] | Potency [5] | Potency [7] | Potency [8] | Potency [9] | Potency [12] | Potency [20] | Potency [18] | Potency [13] | Potency [19] | Potency [16] | Potency [17]

COc1ccc(CCC(=O)Nc2nc3ccc(Cl)cc3s2)cc1OC
active: Potency [12] 14.8 µM
inactive: Potency [1] | outcome [2] | Potency [3] | Potency [7] | Potency [8] | Potency [9] | Potency [11] | Potency [13] | Potency [17]

CN(C)c1ccc(-c2nc3ncc(Cl)c(N4CCN(CC(=O)Nc5nccs5)CC4)c3[nH]2)cc1
active: Potency [3] 2.09 µM | Potency [5] 5.9 µM | Potency [12] 3.32 µM | Potency [18] 2.64 µM | Potency [13] 18.7 µM | Potency [16] 2.64 µM | Potency [14] 4.18 µM
inactive: Potency [1] | outcome [2] | Potency [9] | Potency [20]

CN1CCc2c(n(Cc3ccc(C(=O)NO)cc3)c3ccccc23)C1
active: Potency [3] 16.6 µM | Potency [4] 20.9 µM | Potency [15] 18.7 µM | Potency [18] 4.69 µM | Potency [16] 16.6 µM | Potency [17] 0.743 µM | Potency [14] 18.7 µM
inactive: Potency [1] | outcome [2]

COc1ccc(Cn2ccc3ccc(C(=O)NO)cc32)cc1
active: Potency [5] 20.9 µM | Potency [6] 16.6 µM | Potency [18] 13.2 µM | Potency [13] 11.8 µM | Potency [16] 16.6 µM
inactive: Potency [1] | outcome [2] | Potency [3] | Potency [8] | Potency [20] | Potency [19]

CC(C)CNc1ccnc(NCc2csc(-c3ccccc3)n2)n1
inactive: Potency [1] | outcome [2]
active: Potency [3] 16.6 µM | Potency [4] 2.35 µM | Potency [6] 10.5 µM | Potency [8] 5.26 µM | Potency [9] 7.43 µM | Potency [10] 16.6 µM | Potency [11] 9.35 µM | Potency [12] 5.26 µM | Potency [20] 11.8 µM | Potency [18] 2.64 µM | Potency [19] 6.62 µM | Potency [16] 0.935 µM | Potency [17] 13.2 µM | Potency [14] 16.6 µM
